Source: PubChem
PABP FP inh: PABP-poly(A) binding inhibition. PABP-poly(A) RNA binding, fluorescence polarization. 290,000 compounds, 1% hits. calls only at 35 µM;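 further: calls also rest on retests at 20 µM and on dose response follow-up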
eIF4H inh: inhibitors of RNA binding by human eIF4H; Q15056; eIF4H fluorescence polarization binding assay; inhibition, % at 35 µM; 290,000 compounds, 0.94% hits;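 further: calls also rest on retests at 20 µM and on dose response follow-up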
eIF4E 4G PPI: blocks eIF4E binding to eIF4G; 220,000 compounds, 0.37% hits; inhibition, % at 21.7 µM; TR-FRET eIF4E-eIF4GI(517-606) binding, 2 h;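 active means inhibition above about 30%, limit read from the data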;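 further: 0% = full FRET control wells and 100% = background wells lacking eIF4GI fragment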
EBV gp42 inh: EBV gp42 inhibition; inhibition, % (tested at 21.74 µM); Fluorescence polarization binding assay, mP read-out; AID 1085; 220,000 compounds, 0.42% hits; in the data active means inhibition above about 50%
Target sequence (Q1HVG2 whole entry, looked up): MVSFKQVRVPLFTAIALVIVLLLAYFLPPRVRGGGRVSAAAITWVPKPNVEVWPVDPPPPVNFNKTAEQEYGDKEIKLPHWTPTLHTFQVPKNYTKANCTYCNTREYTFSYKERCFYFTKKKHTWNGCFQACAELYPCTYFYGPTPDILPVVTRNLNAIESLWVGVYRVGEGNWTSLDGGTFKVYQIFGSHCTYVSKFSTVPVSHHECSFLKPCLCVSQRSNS
MLLE-PAM2 inh: blocks PAM2 peptide binding to the PABP1 MLLE domain | GST-MLLE / FITC-PAM2 fluorescence polarization | 360,000 compounds, 0.36% hits | P11940 | inhibition, % at 20 µM; in the data active means inhibition above about 35%, passing the limit was not always enough;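 further: plate controls were DMSO wells with GST-MLLE for no effect and wells lacking GST-MLLE protein for full effect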
Starred values were filed as active, the others as inactive; i = inactive; ? = inconclusive; · = not tested or not shown; + = active, no number; [ ] = another dose, or the depositor's remark. Shown are actives, neighbours in structure and some others; about 1.7% of the full set was active somewhere. Unless noted, how the calls were made is not given here.

SMILES	PABP FP inh	eIF4H inh	eIF4E 4G PPI	EBV gp42 inh	MLLE-PAM2 inh
O=C(Cn1nnc(-c2cc(C(F)(F)F)cc(C(F)(F)F)c2)n1)NNC(=S)Nc1ccc(Cl)cc1	i	14	4	-3	41*
C[C@H](CO)N1C[C@H](C)[C@H](CN(C)S(C)(=O)=O)Oc2c(cccc2N(C)C)C1=O	·	·	·	·	10
O=C1OCCC1=CN1CCCCC1	·	·	·	·	9
COc1cc(NC(=O)c2ccccc2)c(OC)cc1NC(=O)Cc1cccs1	i	58*	39*	-1	-20
CC1CCCC(NC(=O)c2cc(S(=O)(=O)N3CCCCC3)c[nH]2)C1C (configuration not stated)	·	·	·	·	4
COCCNS(=O)(=O)c1ccc2c(c1)oc(=O)c1cc(S(=O)(=O)NCCOC)ccc12	+	-1	1	4	·
O=C(N=Nc1c(O)[nH]c2ccc([N+](=O)[O-])cc12)c1ccccc1Cl	+	58	-2	14	-17
CC(=O)Nc1ccc(NC(=S)NC(=O)c2oc3ccccc3c2C)cc1	i	-11	-3	-15	12
Cc1ccc(-c2ccc(/C=N/NC(=S)Nc3ccccc3)o2)cc1[N+](=O)[O-]	i	5	-12	-14	38*
C=CCNC(=O)c1ccc(CN2CCC(Cc3ccccc3)CC2)cc1	+	95*	·	·	2
O=c1cc(CSc2n[nH]c(-c3ccncc3)n2)nc2sccn12	i	63*	17	16	-3
COc1cccc(/C=C2/CN(C)CC3=C2OC(N)=C(C#N)C3c2cccc(OC)c2)c1 (configuration not stated)	+	75*	4	8	-47
O=c1nc2n(c3sc4c(c13)CCCC4)C(CBr)CS2 (configuration not stated)	i	-11	4	-12	40*
COC(=O)c1sc(NC(=O)/C=C/c2ccc(C)o2)nc1C	i	95*	0	-19	5
Cc1cccc(NC(=O)CSc2nnc(-c3ccco3)c(-c3ccco3)n2)c1C	+	91*	20	32	33
Cc1cccc(C)c1N1C(=O)[C@@H]2C(c3ccccc3Cl)=NO[C@@H]2C1=O	i	-1	-1	-11	4
Cc1nnc(NC(=O)CSc2ccc(-c3ccco3)nn2)s1	i	105	13	15	37
Cc1ccccc1NS(=O)(=O)c1ccc(C(=O)NCC(c2ccco2)N2CCCCC2)cc1 (configuration not stated)	·	·	·	·	5
Cc1cc(C)nc(N/N=C/c2ccccc2OCc2ccccc2)n1	+	82	0	-15	-7
COc1ccc(COC[B-](F)(F)F)cc1	·	·	·	·	9
COC(=O)/C=c1/s/c(=C(/C#N)C(=O)NCc2ccccc2)n(-c2ccccc2)c1=O	+	111*	-2	-9	-40
C[C@@H](NC(=O)[C@@H]1Cc2ccccc2CN1C(=O)OC(C)(C)C)C(=O)NCC1CCCO1 (some centres not stated)	i	6	·	·	5
CC(C)c1ccc(C(=O)N2CCOCC2c2cc(C(=O)Nc3ccccc3)no2)cc1 (configuration not stated)	·	·	·	·	-11
CC(NC(=O)CSc1nnc(CC(=O)Nc2ccc(Cl)c(Cl)c2)n1C)c1ccccc1 (configuration not stated)	i	9	43*[fluorescence artefact?]	-96	-84
O=C(NCCc1ccccc1)c1ccc2nc(-c3ccco3)c(-c3ccco3)nc2c1	+	88*	18	55*	16
SMILES	PABP FP inh	eIF4H inh	eIF4E 4G PPI	EBV gp42 inh	MLLE-PAM2 inh
CC(C)CCNC(=O)C(C)N(C(=O)c1snc(C(N)=O)c1N)c1cnc2ccccc2c1 (configuration not stated)	+	5	2	-1	-4
Cc1noc(C)c1C(=O)N1CCN(S(=O)(=O)c2cccc(Cl)c2Cl)CC1	i	-1	3	-9	0
COc1ccc(OC)c(C(=O)COC(=O)c2cccnc2Cl)c1	i	5	-3	-11	-1
N#C/C(=C(/O)COC(=O)c1ccc(C#N)cc1)c1nc2ccccc2s1	i	17	6	-2	-18
Cc1ccc(C)c(NC(=S)NC(=O)c2cncc(Br)c2)c1	·	·	·	·	40*
O=C(O)c1cc(-c2ccc(/C=C3\NC(=O)N(c4ccc(Cl)cc4)C3=O)o2)ccc1Cl	+	85*	8	11	-15
CN(c1ccc(O)cc1)c1nc(-c2cccs2)cs1	i	-7	1	-10	0
CCOc1ccc(C(=O)COC(=O)CNC(=O)C2CCCCC2)cc1	·	·	·	·	-3
CCOc1ccc(Cc2nnc(SCC(=O)Nc3ccc(OC)cc3)n(N)c2=O)cc1	·	·	·	·	-7
CCCn1c(N)c(N(CCOC)C(=O)c2cc(-c3ccco3)nc3ccccc23)c(=O)[nH]c1=O	i	59*	·	·	18
COc1ccc(NS(=O)(=O)c2cccc(NC(=O)CCC(=O)c3cccs3)c2)cc1	i	6	7	2	-6
CC(C)n1c(=S)[nH]c2scc(-c3cccs3)c2c1=O	?	50	42*	1	3
CC(=O)N1CCOCC1c1cc(C(=O)Nc2ccccc2)no1 (configuration not stated)	·	·	·	·	12
COCc1cc(=O)[nH]c(=S)[nH]1	i	1	-5	-15	40*
CCCCCCn1c(CN2CCC(C)CC2)nc2c1c(=O)n(C)c(=O)n2C	i	2	-1	-2	21
O=c1c2c3nc4ccccc4nc3n(/N=C/c3ccco3)c2ncn1CCC1=CCCCC1	i	65*	·	·	7
O=C(CN1C(=O)S/C(=C/c2ccncc2)C1=O)N1CCOCC1	i	0	1	-6	49*
O=[N+]([O-])c1ccc2[nH]c(O)c(N=NC(=S)Nc3cccnc3)c2c1	i	40	-13	59*	35
O=C(O)Cn1c(O)c(C2=c3ccccc3=NC2=O)sc1=O	i	4	·	·	6
CC(OC(=O)c1cc(S(=O)(=O)N2CCOCC2)ccc1F)C(=O)NC1CCCCC1C (configuration not stated)	i	-3	·	·	2
Cc1c(CCNC=O)cc(C)c2c3c(oc12)CCCC3	·	·	·	·	-14
Clc1ccc(/C=N/Nc2ncnc3nc[nH]c23)cc1	i	-9	66*	4	8
COc1ccccc1C1C2=C(N=c3s/c(=C/c4cccc(OCC(=O)O)c4)c(=O)n31)c1ccccc1CC2 (configuration not stated)	i	24	19	-5	-32
O=S(=O)(c1ccc2c(c1)CCCC2)N1CCNCC1	·	·	·	·	-4
CCOC(=O)COn1c(=O)c(-c2cc3ccccc3o2)[n+]([O-])c2ccccc21	+	64	-8	28	20
CC(C)Cc1ccc(C(C)C(=O)Nc2nccs2)cc1 (configuration not stated)	+	80*	5	5	-4
CCN(CC)c1ccc(N/C(N)=N/c2nc(C(F)(F)F)cc(=O)[nH]2)cc1	+	+	3	-21	-5
COCCn1c(C)cc(C(=O)CSc2ccc3ccccc3n2)c1C	+	62*	4	-13	11
